In the supplement of paper PMC7156485:
± gives the standard deviation of the averaged measurements.

test system: TDF; test: cell number relative to DMSO (% of DMSO); higher = more cells (less growth inhibition / toxicity); settings: concentration: 10 µM; 24 h
Summary of the method: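 Six fields per well were imaged at ×10 after the cells were fixed in 3.7% formaldehyde and stained with a rabbit anti-H1.0 antibody, an AlexaFluor 647 secondary and DAPI. The HCC1569 and TDF cells had been plated at 800 per well in 384-well plates (RPMI, 10% FBS) and treated in triplicate with compounds at 10 µM for 24 h at 37 °C. The values are the median of replicates of H1.0 nuclear intensity or cell number, as percent of the plate control. Smoothing for positional effects was applied to HCC1569 data.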
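Note: TDF denotes transformed human dermal fibroblasts of mesenchymal origin.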

Structure (SMILES)	cell number
COc1cc(/C=C/C(=O)CC(=O)/C=C/c2ccc(O)cc2)ccc1O	66.7
CCCCOc1cc(CC2CNC(=O)N2)ccc1OC (stereo not given)	110
CCOC(=O)C1=CC2(CC)CCCN3CCc4c(n1c1ccccc41)C32 (stereo not given) [Vinpocetine]	106 ± 5.3
N[C@H](CCC(=O)NCS(=O)(=O)O)C(=O)O [gamma-D-Glutamylaminomethylsulfonic acid]	109
COc1cc2c(cc1OC)C1C(=O)c3ccc4c(c3OC1CO2)C=CC(C)(C)O4 (stereo not given) [Degeulin]	76.5
Cc1ccc(S(=O)(=O)NC(=O)NN2CCCCCC2)cc1 [Tolazamide]	111.1 ± 0.38
COc1cc2c(cc1OC)C(c1ccccc1)CN(C)CC2.O=C(O)C=CC(=O)O (stereo not given)	98.3
CCCC1CC(C(=O)NC(C(C)O)C2OC(SC)C(O)C(O)C2O)N(C)C1 (stereo not given) [Lincomycin]	113 ± 2.2
O=c1cc(N2CCOCC2)nc2c3ccccc3ccn12	91.4
CN(C)C(=S)NN=C(c1ccccn1)c1ccccn1 [(Z)-di(2-pyridinyl)methanone N,N-dimethylthiosemicarbazone]	52.4
CCCCc1nc(Cl)c(CO)n1Cc1ccc(-c2ccccc2-c2nnn[n-]2)cc1.[K+] [Losartan potassium]	90.1
O=c1cc(-c2ccccc2)oc2cc(O)cc(O)c12 [Chrysine]	99.8
CC1OC(OCC2OC(Oc3cc(O)c4c(c3)OC(c3ccc(O)cc3)CC4=O)C(O)C(O)C2O)C(O)C(O)C1O (stereo not given) [Narirutin]	103
CC(C)(ON=C(C(=O)NC1C(=O)N2C(C(=O)[O-])=C(C[n+]3ccccc3)CSC12)c1csc(N)n1)C(=O)O (stereo not given) [Ceftazidime]	103
CC(=O)OC1(C(C)=O)CCC2C3C=C(Cl)C4=CC(=O)C5CC5C4(C)C3CCC21C (stereo not given) [Cyproterone Acetate]	93.8
COc1cc(O)c2c(c1)oc(=O)c1c3cc(O)c(O)cc3oc21 [Wedelolactone]	74.8
CCC(C)(C)c1ccc(CC(C)CN2CC(C)OC(C)C2)cc1 (stereo not given) [Amorolfine]	98.9
COc1ccccc1OCC(O)CN1CCN(CC(=O)Nc2c(C)cccc2C)CC1.Cl.Cl (stereo not given) [Ranolazine.2HCl]	93.2
CCN(CC)CCNC(=O)c1cc(S(C)(=O)=O)ccc1OC.Cl [Tiapride hydrochloride]	107
CCCNCC(O)COc1ccccc1C(=O)CCc1ccccc1.Cl [(S)-(-)-propafenone hydrochloride]	104

Structure (SMILES)	cell number
O=C(O)CO.[NH2-].[NH2-].[Pt+2] [Nedaplatin]	92.6
O=[N+]([O-])c1cc(S(=O)(=O)Nc2ccc(O)c3ccccc23)ccc1Cl [4-chloro-N-(4-hydroxy-1-naphthyl)-3-nitrobenzenesulfonamide]	76.6
CCOC(=O)c1c2c3c(cccc3[nH]c1=O)C(=O)c1ccccc1-2	108
C1COC(NC(C2CC2)C2CC2)=N1.O=P(O)(O)O [Rilmenidine phosphate]	110
CCCCCCCCC=CCCCCCCCCC(=O)O [10(E)-Nonadecenoic acid]	98.8
Nc1ncnc2c1ncn2C1CCCC1 [9-cyclopentyladenine]	113
CC[C@H](C(=O)Nc1ccccc1N1CCCC1)c1ccccc1 [(2S)-2-Phenyl-N-[2-(1-pyrrolidinyl)phenyl]butanamide]	103
CCCCCCCCC=CCC=CCC=CCCCC(=O)NCCO [Mead ethanolamide]	95.8
CCCCCOc1ccccc1C(O)CC#CCCCC(=O)OC (stereo not given)	106
CN1CCCN=C1C=Cc1cccs1.O=C(O)c1cc2ccccc2c(Cc2c(O)c(C(=O)O)cc3ccccc23)c1O [Pyrantel Pamoate]	109
C[C@H](C#Cc1ccc(Cc2ccc(F)cc2)s1)N(O)C(N)=O	92
NC(=S)NCCCC(N)C(=O)O (stereo not given) [Thiocitrulline]	112
COc1ccc(CCNCC(O)c2ccc(O)cc2)cc1OC (stereo not drawn) [R(-)-Denopamine]	103
COc1ccc2c(c1)CC[C@@H]1[C@@H]2CC[C@]2(C)[C@@H](NCCCCCCN3C(=O)C=CC3=O)CC[C@@H]12.O	109
N#CC(=Cc1ccc(O)c(O)c1)C(=O)NCc1ccccc1	96
CN(C)CCOc1cc(-c2cn[nH]c2)ccc1NC(=O)C1COc2ccccc2O1 (stereo not given)	95.7
CC(C)(C)C1(O)CCN2CC3c4ccccc4CCc4cccc(c43)C2C1.Cl (racemic)	111
CCC(C)C(=O)OC1CC(C)C=C2C=CC(C)C(CCC3CC(O)CC(=O)O3)C21 (stereo not given) [Lovastatin]	80.8
Cl.NC(N)=NC(=O)Cc1c(Cl)cccc1Cl [Guanfacine hydrochloride]	114
CCN(CC)CCNC(=O)c1cc(Cl)c(N)cc1OC.Cl [Metoclopramide hydrochloride]	106
